# Screens (PubChem)
# NOD2-RIPK2 inh – NOD2-RIPK2 binding disruptors in cells, primary screen, fluorescence, CHO cells, BLA complementation | Receptor-interacting serine/threonine-protein kinase 2 (Homo sapiens), O43353 | inhibition, % at 4.98 µM | CCF4 ratio | actives 0.38% (n = 360,000); in the data active = inhibition above about 21%;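 also: 0% = vehicle only and 100% = reference blocker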
# HTR2A ag – mouse Htr2a agonists via beta-arrestin recruitment, primary screen, cell-based, luminescence. actives 0.66% (n = 360,000). AID 624169, 2012. 5-hydroxytryptamine receptor 2A (Mus musculus), P35363. activation, % at 7.6 µM. CHO-K1 mHTR2A beta-arrestin complementation; percent of 30 µM serotonin response;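 active = activation above a run cutoff, the mean activation of all tested compounds plus 3 SD, cut at about 14% in these data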;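 also: 0% = plate median of compound wells and 100% = 30 µM serotonin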
# Target sequence (P35363 whole entry, looked up): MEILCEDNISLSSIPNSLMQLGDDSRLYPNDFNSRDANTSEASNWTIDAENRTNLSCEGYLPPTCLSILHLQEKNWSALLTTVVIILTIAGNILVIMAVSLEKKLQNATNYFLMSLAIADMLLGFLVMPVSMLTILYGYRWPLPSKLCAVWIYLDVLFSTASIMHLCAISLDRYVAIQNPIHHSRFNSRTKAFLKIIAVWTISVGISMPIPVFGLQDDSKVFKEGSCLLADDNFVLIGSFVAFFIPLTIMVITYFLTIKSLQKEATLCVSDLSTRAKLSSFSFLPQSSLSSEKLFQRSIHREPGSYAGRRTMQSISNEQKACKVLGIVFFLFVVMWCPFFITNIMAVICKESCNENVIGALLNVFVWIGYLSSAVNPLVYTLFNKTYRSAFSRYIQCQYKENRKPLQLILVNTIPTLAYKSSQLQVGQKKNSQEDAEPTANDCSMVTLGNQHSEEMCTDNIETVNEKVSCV
# TMEM16A inh – TMEM16A chloride channel inhibitors, primary screen, cell-based, HTS; Anoctamin-1 (Mus musculus), Q8BHY3; HEK293 TMEM16A/YFP iodide influx fluorescence, ionomycin; normalized B-score (activity score, 25-100; higher = stronger inhibition) at 10 µM; actives 1.2% (n = 310,000);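 active = ratio plate-corrected score three or more library SD toward inhibition, starting fluorescence score within five deviations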;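 also: score derived from kinetic fluorescence span divided by baseline fluorescence per well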
# TLR4-MyD88 BLA – inhibitors of TLR4-MyD88 association in cells, primary screen, cell-based, HeLa CL3-4, BLA complementation, FRET ratio. Toll-like receptor 4 (Homo sapiens) + Myeloid differentiation primary response protein …. HeLa CL3-4 TLR4/MyD88 BLA complementation. inhibition, % at 8.4 µM. actives 0.18% (n = 200,000); in the data active = inhibition above about 25%;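 also: 0% = vehicle and 100% = reference inhibitor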
# TMEM16A act – TMEM16A chloride channel activators or potentiators, primary screen, cell-based, HTS; Anoctamin-1 (Mus musculus), Q8BHY3; HEK293 TMEM16A/YFP-H148Q/I152L, iodide quench fluorescence; active compounds read low; B-score at 10 µM; actives 0.3% (n = 340,000);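 active = fluorescence-ratio B-score plate-corrected deviation score at least 3 library SD below zero, with starting fluorescence score within 5 deviations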;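 also: channel opened by trigger with iodide after compound preincubation; score built on the fluorescence ratio of max minus min over baseline; more negative score means more quench and so TMEM16A activation or potentiation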
# TLR9-MyD88 inh – inhibitors of TLR9-MyD88 association in cells, primary screen, cell-based, CHO, BLA complementation, fluorescence | inhibition, % at 4.98 µM | AID 504734, 2011 | Toll-like receptor 9 (Homo sapiens) + Myeloid differentiation primary response protein … | CCF4 FRET ratio | actives 0.21% (n = 340,000);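 active = inhibition above the mean over all tested compounds plus 3 SD, cut at about 21% in these data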;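 also: 0% = DMSO only wells and 100% = clavulanate BLA inhibitor control wells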
# OPRM1 ag – OPRM1 agonists via beta-arrestin recruitment, confirmation, counter-screen for mouse HTR2A agonist project, cell-based, luminescence, single concentration | shares compounds with HTR2A ag | actives 5.3% (n = 2,300) | AID 624380, 2012 | U2OS OPRM1 beta-arrestin PathHunter; DMSO 0%, DAMGO 9.3 µM 100% | activation, % at 9.3 µM;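 active = mean activation above the mean of DMSO-only wells plus 3 SD, cut at about 0.5% in these data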
# HTR2A ag conf – mouse HTR2A agonists, beta-arrestin recruitment, confirmation, cell-based, luminescence, CHO-K1 PathHunter, triplicate | shares compounds with HTR2A ag | DMSO 0%, 30 µM serotonin 100% | activation, % at 7.6 µM | actives 19% (n = 2,300);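 active = mean activation across triplicates above the hit threshold derived in the original primary screen, cut at about 15% in these data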
# An asterisk follows results filed as active; i = inactive; x = not tested or not shown. Rows were chosen to be rich in hits. Some 2.4% of all compounds tested hit in one or more screens of this group.
SMILES,NOD2-RIPK2 inh,HTR2A ag,TMEM16A inh,TLR4-MyD88 BLA,TMEM16A act,TLR9-MyD88 inh,OPRM1 ag,HTR2A ag conf
COCCn1c(COc2cccc(OC)c2)nnc1SCC(=O)NC1CCCC1,-1,2,i,x,i,4,x,x
Cc1cccc(C(=O)OCC(=O)c2c(N)n(CC(C)C)c(=O)n(C)c2=O)c1[N+](=O)[O-],-4,17*,i,x,i,-7,0,-1
Cc1cc(C(=O)NN)n[nH]1,1,0,i,x,i,2,x,x
CC(C)(C)C(=O)c1c(N)[nH]c(C(=O)c2ccccc2)c1-c1ccc(Cl)cc1Cl,10,16*,x,x,x,x,0,-1
Cc1ccccc1S(=O)(=O)Nc1ncnc2sccc12,-7,0,x,x,i,-5,x,x
Oc1ccccc1Nc1nc(-c2ccccc2O)nc2ccccc12,-1,-2,i,x,x,-17,x,x
C/C(=N\NC(=S)NCc1ccccc1)c1ccc(Br)cc1,-1,-4,i,1,i,-2,x,x
O=C(c1ccccc1F)N1CCN(Cc2nc3sc4c(c3c(=O)[nH]2)CCCC4)CC1,3,16*,i,x,i,-6,-1,-4
C[C@H](CO)N1C[C@H](C)[C@H](CN(C)Cc2ccc(-c3ccccc3)cc2)Oc2ccc(NS(=O)(=O)c3ccccc3)cc2CC1=O,-1,16*,x,x,i,1,0,28*
COc1cc2ccc(=O)oc2cc1OCC(O)C(C)(C)O (configuration not stated),-18,0,i,x,i,2,x,x
O=C(O)/C=C\C(=O)Nc1ccc(N2CCN(c3cccc(Cl)c3)CC2)cc1,9,17*,i,-3,i,5,-1,-5
COCC(=O)Nc1cc([N+](=O)[O-])ccc1OC,3,44*,i,-13,i,4,-1,-5
CC(/C=C/C1(O)C(C)CC(O)CC1(C)C)OC1OC(CO)C(O)C(O)C1O (configuration not stated),-8,39*,i,x,i,-9,-1,-1
COC(=O)C1=C/CCCN(C(c2ccccc2)c2ccccc2)/C=C\1C(=O)OC,0,3,x,x,x,4,x,x
COC(=O)/C(=C/N(C)C)C(=O)N1CCN(c2ccc(Cl)c(Cl)c2)CC1,-12,18*,i,-6,i,5,0,0
CCC(C(=O)O)n1cnc2scc(-c3ccc(C)c(C)c3)c2c1=O (configuration not stated),-9,24*,i,x,i,-4,0,-2
C#CCn1c(-c2cccs2)nc2ccccc21,-1,22*,i,-1,i,-10,-1,-2
COc1ccc(COCC(O)CN2CCc3ccccc3C2)cc1OC (configuration not stated),0,21*,i,2,i,-1,0,4
CC(CCc1ccccc1)NC(=O)c1ccccc1Cl (configuration not stated),-7,24*,i,x,i,13,0,-4
CC(C)c1ccc(NC2CCCN(C(=O)CSc3nncn3C)C2)cc1 (configuration not stated),-11,11,i,x,i,8,x,x
COc1ccc(CNC(=O)CN(c2cc(C)cc(C)c2)S(=O)(=O)c2c(C)[nH]c(=O)[nH]c2=O)cc1,-13,3,i,x,i,-6,x,x
C=CCc1cccc(OC)c1OCCOCCn1ccnc1,-7,-1,i,-6,i,6,x,x
CC(O)(c1ccc(F)c(F)c1)c1nc(-c2ccncc2)cs1 (configuration not stated),11,-2,x,x,x,x,x,x
NC(=O)c1nsc(C(=O)N(c2ccccc2F)C(C(=O)NCc2ccc(F)cc2)c2ccc(O)cc2)c1N (configuration not stated),-3,23*,i,x,i,4,0,2
Cc1nc2sc(C(c3ccccc3)N3CCN(CCO)CC3)c(O)n2n1 (configuration not stated),-2,32*,i,x,i,7,-1,-3
SMILES,NOD2-RIPK2 inh,HTR2A ag,TMEM16A inh,TLR4-MyD88 BLA,TMEM16A act,TLR9-MyD88 inh,OPRM1 ag,HTR2A ag conf
O=C(NCCCn1ccnc1)/C(=C\c1ccco1)NC(=O)c1ccco1,-6,15*,i,3,i,-2,-1,-3
O=c1c2ccccc2nc(-c2ccc([N+](=O)[O-])cc2)n1O,-7,16*,i,0,i,4,0,-2
Cc1cc(-n2c(C)cc(C(=O)COc3cc(F)ccc3[N+](=O)[O-])c2C)no1,-11,13,x,x,i,-18,x,x
Cc1ccc(NC(=O)COC(=O)CN2C(=O)c3ccccc3C2=O)cc1S(=O)(=O)N(C)C,-2,-5,i,-20,i,-10,x,x
CCOC(=O)N1CCC(N2CCCC(C(=O)c3ccccc3OC)C2)CC1 (configuration not stated),-8,27*,i,-21,i,2,-1,54*
C[N+](C)(C)CCC(=O)N1C/C(=C/c2ccccc2)C(=O)/C(=C\c2ccccc2)C1,-8,0,x,x,i,3,x,x
Cc1ccc(S(=O)(=O)N2CCN(C(=O)CSCc3ccc(C(C)C)cc3)CC2)cc1,2,15*,x,x,i,2,0,-2
COc1cccc(N2CCN(C(=O)c3ccc(=O)oc3)CC2C)c1 (configuration not stated),-14,21*,i,9,i,-9,-1,4
Cc1ccc(C(=O)N/C(=C/c2ccccc2)C(=O)NC(Cc2ccccc2)C(=O)O)cc1 (configuration not stated),-1,16*,i,-9,i,-7,-1,42*
CCOC(=O)N1CCN(C(=O)CSc2nnc(CNC(=O)c3c(F)cccc3Cl)o2)CC1,-3,0,i,11,i,3,x,x
COC(=O)CC(NS(=O)(=O)c1cccs1)c1ccccc1Cl (configuration not stated),4,19*,i,1,i,-3,0,-4
CCC(Sc1nc2ncccc2[nH]1)C(=O)NCCc1ccccc1 (configuration not stated),-2,-8,i,x,i,-10,x,x
CCOc1ccc(CCNC(=O)C2=C(C)C(=O)OC23CCC(C)CC3)cc1 (configuration not stated),-8,16*,i,-3,i,9,0,-3
